Source: PubChem BioAssay (NCI)
About 83,000 compounds went through this panel and 20% of them were active in at least one assay; those are over-represented in the sample as a whole.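 The endpoint reported here, percent growth, reads 100 for growth as untreated, 0 for no net growth and -100 for all cells dead.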 Calls of active or inactive are those of the source. How the source made its calls: active means growth percent below 10; inactive means the rest.

Each molecule was assayed on MDA-MB-468 breast (assay: NCI-60 one-dose screen, 48 h (100 = growth as untreated, 0 = no growth, -100 = all killed)). Settings: 10 µM unless noted.
For `COc1ccc(-n2c(SCc3cc(OC)c(OC)c(OC)c3)nc3ccc(C)cc3c2=O)c(OC)c1`, the growth was 17.1% (inactive).
In the case of `Cc1cccc2c3c(sc12)C(c1ccc(F)cc1)C(C#N)=C(/N=C/c1ccc(Cl)cc1)O3` (stereo unspecified), the growth was 36.2% (inactive).
For `Fc1ccc(CNc2c3ccccc3nc3ccccc23)cc1F`, the growth was -10.7% (active).
In the case of `Cc1ccc(NC(=O)Nc2ccc(-c3cccnc3)cc2N2CCC(CO)CC2)cc1`, the growth was -16.6% (active).
With `O=C1c2cc(Br)ccc2-n2c1nc1cc(Br)ccc1c2=O` the growth was 76.6% (inactive).
In the case of `CC(C)(Sc1cc(C(C)(C)C)c(OC(=O)CCCC(=O)O)c(C(C)(C)C)c1)Sc1cc(C(C)(C)C)c(OC(=O)CCCC(=O)O)c(C(C)(C)C)c1`, the growth was 54.1% (inactive).
In the case of `Cc1ccc(C2CC3c4ccccc4C2C2CCCCN32)cc1` (stereo unspecified), the growth was -0.132% (active).
For `O=C1Nc2ccccc2C12CC(c1ccc(Cl)cc1)=NN2` (stereo unspecified), the growth was 110% (inactive).
`Cn1cccc1-c1nc2c3c(ccc2[nH]1)C(=O)c1ccccc1C3=O` was tested, and the growth was 10.9% (inactive).
In the case of `Cc1ccc(C)c(-n2c(-c3ccc(Br)cc3)csc2=NC(=O)c2ccccc2F)c1`, the growth was 55.4% (inactive).
For `Cc1ccc(S(=O)(=O)NCCNc2nc(Nc3ccc(N4CCN(C)CC4)cc3)nc3ccsc23)cc1`, the growth was 94.1% (inactive).
For `O=[N+]([O-])c1ccc(-c2nc(-c3ccccc3)c(-c3ccccc3)n2-c2ccccc2)cc1`, the growth was 2.29% (active).
`C[C@@H](O)[C@H]1C(=O)N2C(C(=O)O)=C(SC3CN[C@H](C(=O)N(C)C)C3)[C@H](C)[C@H]12` (stereo partly specified) was tested, and the growth was 100% (inactive).
`COCCn1cc(-c2nc(-c3cc4cccnc4n3CCOC)cs2)c2cc(OC)ccc21` was tested, and the growth was -18.4% (active).
For `CCOC(=O)C1=C(Nc2ccc(OC)cc2)C(N)=NC1=N`, the growth was 31.9% (inactive).
`c1cn2c(ccc3nc(-c4cn[nH]c4)c4c(c32)CCCC4)n1` was tested, and the growth was 42% (inactive).
In the case of `C/C(=C\CCc1ccoc1)CC/C=C(\C)CCCN1CCC(CO)CC1`, the growth was 14.5% (inactive).
`CCOc1cc(C(C)(C)C)ccc1C1=N[C@H](c2ccc(Cl)cc2)[C@H](c2ccc(Cl)cc2)N1C(=O)N1CCN(CC#Cc2cccc3c2CN([C@@H]2CCC(=O)NC2=O)C3=O)CC1` was tested, and the growth was -21.9% (active).
In the case of `COC(=O)c1ccc2c(c1)n(Cc1ccc3ccccc3c1)c[n+]2Cc1ccc2ccccc2c1`, the growth was -19% (active).
`COc1cc(C(=O)/C=C/c2c(C)n([O-])c3ccc(Cl)cc3[n+]2=O)cc(OC)c1OC` was tested, and the growth was 27.6% (inactive).
`Oc1ccc(Cl)cc1-c1cc(-c2ccc(Cl)cc2)n[nH]1` was tested, and the growth was 8.55% (active).
For `NC(=O)c1ccc[n+](Cc2ccccc2)c1`, the growth was 98.4% (inactive).
`COc1ccc(-n2c(SCC(=O)Nc3ccc(-c4nc5ccccc5[nH]4)cc3)nc3ccccc3c2=O)cc1` was tested, and the growth was -88.2% (active).
`COc1ccc(Nc2ncc(Br)c(NCCCNC(=O)c3cccs3)n2)cc1` was tested, and the growth was 51.1% (inactive).
For `Nc1ccc(NC(=O)c2cccc(N)c2)cc1`, the growth was 94.2% (inactive).
In the case of `Cc1cc2ccccc2c(O)c1C#N`, the growth was 117% (inactive).
